Screening results as filed in PubChem BioAssay.
ClpP mod: qHTS Assay for Activators of ClpP | ATP-dependent Clp protease proteolytic subunit (Bacillus subtilis (strain 168)), P80244 | purified B. subtilis ClpP, FRET peptide cleavage, 20 min | Potency, µM (doses to about 57.5 µM), inactives show at the highest dose activity change, negative = active | actives 1.9% (n = 340,000) | AID 651965, 2013; active = well fitted falling curve with a large enough effect; inconclusive = small, poorly fitted or top-dose-only effect; inactive = no such curve, though single readings can be large or run the other way; note: the source files actives as falling curves though it sought activators and does not explain the sign; nearly all actives have a fitted effect of over 65% in size
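FRET quenching reversal measured ClpP activation: 10 microg/mL B. subtilis ClpP at pH 8 with the FRET-FV decapeptide, read at 430 nm after 320 nm excitation. The 20-min minus 0-min signal was scaled between DMSO/no-enzyme wells and ADEP (5.8 microM final).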
DT40 TDP1 no CPT: qHTS for Inhibitors of human tyrosyl-DNA phosphodiesterase 1 (TDP1): qHTS in cells in absence of CPT; AID 686978, 2013; actives 15% (n = 420,000); DT40 Tdp1-/- hTDP1 cells, no CPT, ATP luminescence, 48 h; Potency, µM (top dose mostly 46.2 µM), for the others: at the highest dose activity change, negative = growth inhibition, usual class: inhibitors; note: % is set by controls: 0 for no effect and ±100 for the full control effect; nearly all actives have a fitted effect of over 55% in size
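Growth kinetics read by CellTiter-Glo luminescence after ≥48 hr at 37 °C. Cells: DT40 Tdp1-/- stably carrying human TDP1, 400 per well, compound exposure in the absence of CPT (DMSO vehicle).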
TDP1 block: blocks human tyrosyl-DNA phosphodiesterase 1 | Potency, µM (series often up to 130 µM), without a hit: top-dose activity change, negative = inhibition, actives largely listed as inhibitors | Q9NUW8 | actives 0.28% (n = 350,000) | recombinant TDP1, AlphaScreen DNA substrate cleavage; note: % is set by controls: 0 for no effect and ±100 for the full control effect; nearly all actives have a fitted effect of over 40% in size
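Recombinant human Tdp1 (E. coli-expressed, 1 nM final) preincubated with compounds 15 min at room temperature, then 5'-biotin/3'-phosphotyrosine-FITC DNA substrate (15 nM final) added for 5 min. AlphaScreen beads (10 ug/ml final) added 10 min; cleavage lowers signal.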
TDP1 cell CPT: DT40-hTDP1 cell growth loss with CPT; chicken DT40 Tdp1-/-;hTDP1 cells + 20 nM CPT, ATP luminescence, 48 h; Potency, µM (doses to about 46.2 µM), for the others: top-dose activity change, negative = growth inhibition, actives largely listed as inhibitors; actives 12% (n = 420,000); AID 686979; note: % is set by controls: 0 for no effect and ±100 for the full control effect; nearly all actives have a fitted effect of over 55% in size
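Chicken DT40 Tdp1-/- cells stably complemented with human TDP1 were seeded at 400 cells/well in medium containing 20 nM camptothecin, exposed to pin-transferred compounds, and grown at 37 °C for at least 48 hr. Viability was read as ATP luminescence.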
The depositor's hits bear a star; ? = inconclusive; · = no result shown; ! = not active in a repeat; [ ] = dose if it differs, or a comment. Sampled rows, rich in hits. Any-hit rate of the full collection: about 17%. Unless noted, calls come from the whole dose curve; as a rule, active = well fitted curve in the direction sought with a large enough effect; inconclusive = small, poorly fitted or top-dose-only effect, or another doubt; inactive = no such curve, though single readings can be large; an effect the other way counts as inactive or inconclusive. Potency is the fitted concentration of half-maximal effect.

SMILES	ClpP mod	DT40 TDP1 no CPT	TDP1 block	TDP1 cell CPT
CCn1c(C(=O)N2CCCC(C(=O)N3CCN(c4ccccc4)CC3)C2)cc2sccc21 (centres undefined)	-1%	23µM*	·	?
C=CCc1cccc(Cl)c1OCCCNC1CCCC1	2%	18µM*	·	23µM*
O=c1c2sc3nc(N4CCOCC4)c4c(c3c2ncn1-c1ccccc1)CCCC4	?	?	7%	?
CCOc1cc(C(=O)NCc2ccc3c(c2)CCN3C(=O)c2ccc(F)cc2)cc(OCC)c1OCC	-4%	26µM*	1%	?
CN(C)c1nc(N)ncc1-c1ccc(Oc2ccccc2)cc1	·	-22%	·	-28%
CO[C@H]1COC(=O)C/C=C\[C@@H](C)COC(=O)[C@@H](OCc2ccccc2)/C=C\[C@@H]1C	·	·	2%[21 µM]	·
COc1ccc(CCNC(=O)CSCc2ccc(Cl)cc2)cc1OC	-1%	?	0%	?
Cc1ccccc1Nc1c(-c2cccc(Cl)c2)nc2ncccn12	-3%	?	-2%	?
Cc1ccc(NC(=O)N2CCc3c([nH]c4ccccc34)C2c2ccccc2F)c(Cl)c1 (centres undefined)	-3%	23µM*	8%	?
Cn1c(-c2ccccc2)cnc1NCc1ccccc1	-29%	?	·	?
CCOC(=O)c1ccc(Nc2nc(C(=O)OCC)nc3ccccc23)cc1	182%	2.6µM*	9%	5.8µM*
COc1ccc(N2CCN(C(=O)c3c(-c4ccccc4)noc3C)CC2)cc1	-3%	?	8%	?
COc1ccc(N2C(=O)c3ccccc3NC2c2ccc(OC)c(COc3ccccn3)c2)cc1 (centres undefined)	25µM*!	?	3%	?
Nc1nc(O)c2ncn([C@H]3CC[C@@H](CO)O3)c2n1	·	?	4%	?
CCOC(=O)c1cnc(SC)nc1Oc1cccc(NC(=O)c2ccc(C)cc2)c1	1%	15µM*	-3%	?
CC(=O)c1ccc(N2CCN(c3ccc(S(=O)(=O)NCCN(C)C)cc3[N+](=O)[O-])CC2)cc1	2%	?	-1%	?
CCc1nc2ccc(C(=O)Nc3cc(-c4ccccc4)ccc3OC)cn2c1N(C)Cc1ccc(OC)cc1	-9%	8.2µM*	·	7.3µM*
Cc1c(NC(=O)c2ccc(C(=O)Nc3c(C)n(C)n(-c4ccccc4)c3=O)cc2)c(=O)n(-c2ccccc2)n1C	-3%	-2%	·	?
CC1CCN(C(=O)COC(=O)c2cc3ccccc3oc2=O)CC1	·	-28%	-2%	6%
COc1ccc(OC)c(Nc2cc(-c3ccccc3)nc(N)n2)c1	-3%	0.73µM*	9%	0.65µM*
COc1ccc(C(C)=O)cc1Cn1c(C)c(C(=O)NCC(C)C)sc1=O	1%	?	·	?
CCOC(=O)N/N=C\c1ccc([N+](=O)[O-])o1	0%	22µM*	-2%	?
O=C(CSc1nc(-c2ccccc2)cc(=O)[nH]1)N1CCc2ccccc21	-3%	16µM*	-1%	21µM*
Cc1cccc(NC(=O)C2CCN(S(=O)(=O)c3ccc(F)cc3)CC2)c1C	1%	-17%	·	-3%
COc1ccc(-c2noc(N3CCC(C(=O)NCc4ccc(F)cc4)CC3)n2)cc1	2%	?	·	-28%
SMILES	ClpP mod	DT40 TDP1 no CPT	TDP1 block	TDP1 cell CPT
COc1ccc(OC)c(CC(=O)Nc2ccc3c(c2)c(=O)n(C)n3Cc2cccc(C(F)(F)F)c2)c1	4%	?	·	29µM*
CO[C@@]12[C@H](COC(N)=O)C3=C(C(=O)C(C)=C(N)C3=O)N1C[C@@H]1N[C@@H]12	0%	0.73µM*	·	0.58µM*
CCOC(=O)[C@@H]1CCN(Cc2ccccc2)C[C@H]1c1ccccc1	-2%	23µM*	-2%	?
Cc1ccccc1CN1C(=O)C(O)(CC(=O)c2ccncc2)c2ccccc21 (centres undefined)	2%	3.3µM*	-4%	4.6µM*
COc1cc(/C=C/C(=O)c2ccc(NS(=O)(=O)c3ccc(C)cc3)cc2)ccc1OC(F)F	-3%	18µM*	-6%	?
Cc1cccc2cc(CN(CC3CCCO3)C(=O)C3CC3)c(N(C)C)nc12 (centres undefined)	·	1%	·	-3%[9.04 µM]
COc1ccc(N/N=C(\C#N)C(=N)SCc2ccccc2)cc1	2%	7.3µM*	8%	4.6µM*
COc1ccc(C(=O)NCC(c2ccco2)S(=O)(=O)c2cccs2)cc1 (centres undefined)	-2%	?	-3%	?
C[C@]12C(=O)N(c3cccc(Cl)c3)C(=O)N1[C@@H]1c3ccccc3OC[C@@H]1[C@H]2c1ccccc1	-1%	12µM*	0%	15µM*
CC(C)c1ccc2oc(=O)cc(CN3CCN(c4ccccc4)CC3)c2c1	8%	?	4%	?
N#Cc1c(NC(=S)NC(=O)c2ccccc2)sc2c1CCCCC2	0%	?	4%	?
CCCCCC(=O)O[C@]1(C(C)=O)CC[C@H]2[C@@H]3CCC4=CC(=O)CC[C@]4(C)[C@H]3CC[C@@]21C	0%	18µM*	4%	26µM*
CCOC(=O)c1c(Nc2ccc(F)cc2)nnc(-c2ccccc2)c1-c1ccccc1	0%	18µM*	·	23µM*
CC(C)(C)OC(=O)N1CCc2onc(-c3ccc(Cl)cc3)c2C1=O	-1%	?	·	?
CC(C)N(C(=O)[C@H]1CC(CC(=O)NCc2cccc(C(F)(F)F)c2)C(=O)N2CCc3c([nH]c4ccccc34)[C@]12C)C(C)C (some centres undefined)	1%	23µM*	2%	18µM*
N#Cc1c(NC(=O)c2ccc([N+](=O)[O-])o2)sc2c1CCC2	1%	10µM*	5%	18µM*
CC(C)N1CC2(CC(c3ccccc3C(F)(F)F)=NO2)CN1C(=O)c1ccco1 (centres undefined)	-2%	8.2µM*	·	?
CCOC(=O)N1CCC(N2Cc3cccc(C(=O)NCc4ccc5c(c4)OCO5)c3C2=O)CC1	0%	?	50µM*	?
CCNc1nc(NCC)n2c(SC(C(=O)Nc3cc(Cl)cc(Cl)c3)c3ccccc3)nnc2n1 (centres undefined)	1%	16µM*	3%	23µM*
Cc1ccc(C(=O)NCCSC(C)(C)C)cc1[N+](=O)[O-]	8%	?	2%	?
CCOC(=O)c1nc2cc3n(c(CC(C)C)c-2c1C)CC(C)=C3C	28µM*	?	0%	21µM*
CC(=O)c1ccc(N2CCN(C(=O)c3n[nH]c4ccccc34)CC2)cc1	·	?	6%	?
CCN(CC(=O)Nc1c(F)cccc1F)C(=O)c1ccc(C)c(S(=O)(=O)N2CCCCC2)c1	·	-23%	-6%	-26%
C/C=C(\C)C(=O)NCCN1Cc2ccccc2OC(c2ccccc2OC)C1 (centres undefined)	·	-27%	·	-7%[9.04 µM]
